From PubChem BioAssay
An excerpt weighted towards active compounds, which were near 1.6% of everything screened.
HTR5A inv ag – inverse agonist of human HTR5A in OPRM1-OPRD1 counter-screen. inhibition, % at 9.3 µM. actives 0.083% (n = 340,000). P47898. HTR5A cell line, luminescence, inverse agonism. AID 504634; in the data active means inhibition mostly above about 23%, no sharp cut-off; inactive means mostly below about 18%;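 further: 0% = cells with DMSO and 100% = no-cell wells with DMSO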
HTR5A ag – activates human HTR5A in OPRM1-OPRD1 agonist counter-screen; HTR5A agonist assay, luminescence, cell-based; P47898; actives 0.61% (n = 340,000); activation, % at 9.3 µM; AID 504692; in the data active means activation mostly above about 9.5%, no sharp cut-off; inactive means mostly below about 7.6%;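 further: 0% = cells with vehicle only and 100% = reference agonist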
MOR-DOR ag-1 – OPRM1-OPRD1 heterodimerization agonism. AID 504326. P35372+P41143. cells, luminescence. activation, % at 9.3 µM. actives 0.3% (n = 340,000);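 further: 0% = vehicle-treated cells and 100% = reference agonist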
Target sequence (P35372 whole entry, looked up): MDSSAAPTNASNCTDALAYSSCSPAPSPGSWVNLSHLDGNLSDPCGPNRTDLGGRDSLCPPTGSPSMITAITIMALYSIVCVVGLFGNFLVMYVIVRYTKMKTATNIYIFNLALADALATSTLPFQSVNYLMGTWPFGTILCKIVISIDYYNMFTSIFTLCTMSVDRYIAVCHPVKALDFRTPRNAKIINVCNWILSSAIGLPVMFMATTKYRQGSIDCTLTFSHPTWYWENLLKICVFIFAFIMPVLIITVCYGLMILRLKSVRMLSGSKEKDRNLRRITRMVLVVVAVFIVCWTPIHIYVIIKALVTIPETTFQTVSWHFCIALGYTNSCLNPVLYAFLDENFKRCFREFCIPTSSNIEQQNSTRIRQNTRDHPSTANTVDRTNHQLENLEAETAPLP
Target sequence (P41143 whole entry, looked up): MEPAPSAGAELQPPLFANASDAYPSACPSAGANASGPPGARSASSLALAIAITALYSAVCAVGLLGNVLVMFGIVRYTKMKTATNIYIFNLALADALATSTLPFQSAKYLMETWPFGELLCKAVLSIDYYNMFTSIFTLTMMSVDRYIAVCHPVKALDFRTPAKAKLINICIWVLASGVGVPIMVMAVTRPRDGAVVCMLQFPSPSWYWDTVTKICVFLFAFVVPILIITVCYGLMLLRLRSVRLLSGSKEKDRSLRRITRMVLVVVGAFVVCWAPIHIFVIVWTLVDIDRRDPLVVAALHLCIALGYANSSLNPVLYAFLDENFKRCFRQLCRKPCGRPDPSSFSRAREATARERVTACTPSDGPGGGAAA
HTR2A ag – activates the mouse 5-HT2A serotonin receptor; CHO-K1 mHTR2A beta-arrestin complementation, luminescence; percent of 30 µM serotonin response; actives 0.66% (n = 360,000); P35363; activation, % at 7.6 µM;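 active means activation above a run cutoff, the mean activation of all tested compounds plus 3 SD, cut at about 14% in these data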;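 further: 0% = plate median of compound wells and 100% = 30 µM serotonin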
MOR-DOR inv ag – inverse agonists of human mu-delta opioid receptor heterodimerization; P35372+P41143; cell-based MOR-DOR heterodimer luminescence, inverse agonism; inhibition, % at 9.3 µM; actives 0.21% (n = 340,000); AID 504357; in the data active means inhibition above about 22%, passing the limit was not always enough;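 further: 0% = cells with DMSO and 100% = wells without cells with DMSO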
MOR-DOR ag-2 – opioid heterodimer agonism, HTR5A counter-screen; shares compounds with HTR5A ag; U2OS counter-screen cells, complementation luminescence, 3 h; activation, % at 9.3 µM; actives 13% (n = 800); AID 504913
HTR5A ag conf – confirmation of human HTR5A agonists. shares compounds with HTR5A ag. activation, % at 9.3 µM. actives 17% (n = 800). HTR5A agonist cell assay, luminescence; in the data active means activation above about 17%;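 further: 0% = cells with vehicle only and 100% = full reference agonist response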
Starred values were filed as active, the others as inactive; · = no result shown. Unless noted, no stated cut-off is given here; in the data, active means activation above about 18%; inactive means the rest.

SMILES	HTR5A inv ag	HTR5A ag	MOR-DOR ag-1	HTR2A ag	MOR-DOR inv ag	MOR-DOR ag-2	HTR5A ag conf
CCCOc1ccc(C(=O)NCC(c2cccs2)N(C)C)cc1OC (stereo not drawn)	14.5	-1.5	8.0	-3.1	-44.0	·	·
COc1cc(O)c(C(CCN2CCCCC2)c2ccc(N(C)C)cc2)c(OC)c1 (stereo not drawn)	-75.5	25.8*	0.5	-2.8	-2.9	45.5*	-4.8
COC(=O)c1ccc(NC(=O)COc2cccc3c2OC(C)(C)C3)cc1	-103.9	39.8*	4.2	3.0	-28.1	2.5	43.8*
CCCCN(C(=O)c1ccc([N+](=O)[O-])s1)c1c(N)n(CC(C)C)c(=O)[nH]c1=O	-8.7	0.2	0.9	4.6	-4.7	·	·
COCCN(C(=O)CSc1nnc(-c2ccccc2C)n1C)c1c(N)n(Cc2ccccc2)c(=O)[nH]c1=O	-2.5	1.0	-1.5	-2.2	7.8	·	·
CCn1c(=O)c(C(=O)Nc2ncccc2C)c(O)c2ccccc21	-42.5	16.3*	-1.4	7.2	7.3	2.5	10.0
CCCOc1c(Cl)cc(C(=O)Nc2ccc3c(c2)OCO3)cc1OCC	-33.9	15.9*	9.5	4.2	-55.9	1.1	-4.2
COc1ccc(N(Cc2ccccc2)S(=O)(=O)c2cccc(C(=O)Nc3ccccn3)c2)cc1	-47.9	18.8*	-3.7	-7.7	14.7	3.9	0.9
COCCN(Cc1ccccc1)C(=O)c1cccc(S(=O)(=O)N2CCN(c3ccccc3)CC2)c1	10.8	-4.4	-2.1	5.7	11.1	·	·
Cc1ccc(C(=O)Nc2cccc(C(F)(F)F)c2)cc1NC(=O)c1c[nH]c2cc(C(F)(F)F)ccc2c1=O	-0.5	-2.5	-1.2	3.4	6.9	·	·
COC(=O)c1c(NC(=O)c2ccccc2C(=O)O)sc2c1CCC2	-9.6	19.8*	-1.3	10.7	6.5	0.6	-1.9
CS(=O)(=O)N(CC(=O)N1CCN(Cc2ccccc2)CC1)c1cccc(Cl)c1	-17.5	4.7	-2.5	1.4	11.0	·	·
CCCCCCCCCn1c2c(c(=N)c3c1CCC3)CCC2	-61.7	25.2*	-1.7	-5.7	9.2	3.1	3.0
O=C(CCNS(=O)(=O)c1ccc(OC(F)(F)F)cc1)Nc1cccc(S(=O)(=O)N2CCCC2)c1	-9.6	-1.1	2.1	-14.5	-8.3	·	·
Cc1cccc(CSCCNC(=O)COc2ccc(Cl)cc2)c1	1.5	14.5*	2.9	-5.1	-20.5	-5.9	-4.2
O=C(NNC(=O)C12CC3CC(CC(Cl)(C3)C1)C2)c1ccncc1	-9.4	3.9	-3.3	-2.5	17.3	·	·
CCn1c(SCC(=O)Nc2cc(C)on2)nnc1-c1ccc(S(=O)(=O)N2CCCC2)cc1	5.6	-2.1	-1.4	0.5	6.8	·	·
Cc1cccc(/C=N/NC(=O)c2ccc(NC(=O)c3ccc(F)cc3)cc2)n1	-63.6	21.4*	12.5	-5.8	-100.6	2.7	-1.1
CCOC(=O)CNC(=S)N(CCCN1CCCCCC1)Cc1cccs1	-25.7	0.6	0.3	6.7	-2.2	·	·
OCCCNc1ncnc2sc(-c3ccccc3)cc12	-14.1	5.0	2.4	-0.9	-12.7	·	·
CCOC(=O)Cn1nc(C)c2c1CCCC2=O	20.4	4.5	-0.2	-1.2	1.2	·	·
CC1CN(CC(=O)NCc2ccc(F)cc2)CC(C)O1 (stereo not drawn)	2.2	-0.8	-2.7	-4.9	14.7	·	·
CC(C)(C)OC(=O)C[C@@H]1C/C=C\C[C@@H](CC(=O)N[C@H](CO)Cc2ccccc2)C(=O)N2CCC[C@@H]2COC1=O	2.4	16.4*	-3.1	4.5	17.9	22.7*	-0.8
O=C(O)c1ccc(NC(=O)c2cccc(NC(=O)c3cccs3)c2)cc1	-0.8	-1.9	-2.5	9.1	13.2	·	·
CC(C)C(OC(=O)CN1C(=O)c2ccccc2C1=O)C(=O)NC1CCCCC1 (stereo not drawn)	-41.7	14.8*	-1.4	4.2	7.3	8.8	6.1
SMILES	HTR5A inv ag	HTR5A ag	MOR-DOR ag-1	HTR2A ag	MOR-DOR inv ag	MOR-DOR ag-2	HTR5A ag conf
COC(=O)C1=C(C)N(C2CCCCC2)C(=O)/C1=C\c1cccs1	·	·	·	1.1	·	·	·
CC1=NN(c2ccc(C)c(C)c2)C(=O)/C1=C\C=C\c1ccc([N+](=O)[O-])o1	19.5	16.2*	13.8	3.4	-75.2	16.3	2.4
CNC(=O)c1sc(-c2cccnc2)nc1C	-49.8	18.1*	-3.4	1.6	14.6	1.1	0.5
Cc1ccc2nc3c(c(Nc4ccc5c(c4)OCCO5)c2c1)CCC3	-190.1	41.4*	-1.8	-3.6	9.5	1.6	59.5*
CCOC(=O)c1ccc(NS(=O)(=O)c2cc(-c3nnnn3CC)ccc2OC)cc1	-41.0	15.7*	2.4	1.4	-11.7	19.6*	0.4
CS(=O)(=O)OCCCCOS(C)(=O)=O	-7.8	2.2	-0.6	-5.2	3.1	·	·
N#CCC(=N)N1CCN(c2ccccc2)CC1	4.8	-2.2	-2.9	1.4	14.3	·	·
CCCCS(=O)(=O)/C=C\C1C2C=CC(C2)C1S(=O)(=O)CCCC (stereo not drawn)	7.5	-2.7	-1.2	-3.2	6.8	·	·
NC(=O)c1cc([N+](=O)[O-])ccc1NCC1CCCCC1	-41.0	16.1*	4.9	-0.8	-26.8	15.8	6.6
C=CCN(c1ccccc1OC)S(=O)(=O)c1cccc(C(=O)Nc2nnc(C3CC3)s2)c1	-28.2	11.3	0.1	0.0	-0.5	·	·
COc1ccc(NC(=O)COc2ccccc2)cc1Cl	-9.4	2.5	-3.0	-1.0	14.8	·	·
COC(=O)CCC(=O)OC1(C)C(=O)C2=CN(CCc3c[nH]c4ccccc34)C(c3ccc(OC)cc3)=CC2=C(Br)C1=O (stereo not drawn)	-97.5	38.4*	4.8	1.9	-26.5	86.0*	2.3
CCn1nc(C)c(/C=N/NC(=O)c2nc3nc(C)cc(C)n3n2)c1C	-13.5	15.8*	0.2	3.6	-1.2	2.2	6.1
COc1ccccc1C(CNC(=O)c1cccc(NS(=O)(=O)c2ccc(C)c(F)c2)c1)N1CCCC1 (stereo not drawn)	-96.5	44.2*	0.6	-9.0	-4.1	2.1	40.8*
Cc1ccc2c(c1)Oc1ccc(NC(=O)CCl)cc1C(=O)N2	-18.1	15.5*	-2.9	-3.1	14.4	2.4	4.2
Nc1ccc(-c2n[nH]c(=O)c3ccccc23)cc1N	-50.5	21.2*	1.9	0.3	-9.0	2.7	13.5
CC1(C)Cc2cccc(OCC(=O)Nc3ccc(S(N)(=O)=O)cc3)c2O1	-99.4	34.2*	-2.9	1.7	14.0	3.1	6.0
O=C1NCCCC1C(=O)Nc1cccc(C(F)(F)F)c1 (stereo not drawn)	-52.2	21.9*	-2.9	0.3	12.0	2.0	0.5
NC(=O)c1cc([N+](=O)[O-])ccc1NCc1cnccn1	9.1	21.7*	-1.5	1.4	8.4	1.3	-0.1
CCN(CC)c1c(-c2ccccc2)c2cc(C)ccc2[nH]c1=O	-68.5	26.6*	2.2	-5.8	-12.0	4.8	2.0
CCn1c(/C=C/c2c[nH]c3ccccc23)nc2ccccc2c1=O	4.2	-1.5	5.7	2.4	-26.2	·	·
N/C(Cc1ccc([N+](=O)[O-])cc1)=N\OC(=O)c1ccc([N+](=O)[O-])cc1	-49.8	20.5*	1.9	4.4	-9.4	3.5	0.6
